According to PubChem BioAssay AID651812 (National Center for Advancing Translational Sciences (NCATS), 2012):
In all, about 2,100 compounds went through this assay and about 650 (31%) were called active. Roughly 16% stayed inconclusive and do not appear here. The list shows a part of the results. Unmarked numbers belong to inactive results. Calls come from the whole dose curve; as a rule, active = well fitted inhibition curve with a large enough effect; inconclusive = small, poorly fitted or top-dose-only effect; inactive = flat fitted curve, though single readings scatter.
Potency is the fitted concentration of half-maximal effect.

Experiment: qHTS for inhibitors of Vif-A3G interactions: Cherry picks; note: nearly all actives have a fitted effect of over 80% in size; for activity, negative = fluorescence increase: % of control where 0% means no effect
Details: HeLa A3G-eYFP + Vif (tagged APOBEC3G with the HIV-1 protein that degrades it), 24 h; Potency: eYFP fluorescence increase; series mostly up to 36.9 µM; activity, negative = fluorescence increase: at the top concentration
Text: The recent discovery and characterization of host restriction factors, which provide a potent defense to invading retroviruses, has provided new targets for antiviral drug development. APOBEC3G (A3G) and APOBEC3F (A3F) are potent cytidine deaminases that block HIV-1 replication; HIV-1 expresses the Vif protein, which counteracts A3G and A3F by binding to them and inducing their proteasomal degradation. The Vif-A3G and Vif-A3F interactions provide two potential targets for development of small molecules which can interfere with the ability of Vif to degrade A3G or A3F. […] To identify inhibitors that can interfere with Vif mediated degradation of A3G and A3F, we have developed Hela cell lines that stably express A3G or A3F tagged with eYFP at the C-terminal end (A3G-eYFP or A3F-eYFP, respectively) and Vif. In the absence of an inhibitor, Vif induces degradation of A3G-eYFP and A3F-eYFP, and the cells are not fluorescent. In the presence of an inhibitor, it is expected that Vif will be unable to degrade A3G-eYFP and/or A3F-eYFP, resulting in an increase in yellow fluorescence. In this assay, Vif A3G was screened against the cherry picks ordered from the MLSMR. NIH Chemical Genomics Center [NCGC] NIH Molecular Libraries Probe Centers Network [MLPCN] MLPCN Grant: MH093245 Assay Submitter (PI): Vinay Pathak, National Cancer Institute
A3G-Vif cells were harvested from T225 flask and resuspended in phenol free OPTI-MEM medium with 5% FBS. Then 5 uL of 140,000 cells/mL resuspended cells was dispensed into each well of low base Aurora COC 1,536-well plates (black walled, clear bottom) using a Multidrop Combi dispenser. After overnight culture at 37 deg C with 5% CO2, a total of 23 nL of compounds at 5 selected concentrations from the NPC or positive control (2 mM stock of MG132) in DMSO was transferred to each well of the assay plate using a pintool (Kalypsys, San Diego, CA), and the plates were further incubated at 37 deg C with 5% CO2 for 24 hours. After that, the plates were measured on Acumen Explorer (TTP Lab Tech). The fluorescence was detected by 488 nm/Ex and […].
With `CCN(CC)c1ccc2c(c1)OC(N)=C(C#N)C2c1cccnc1` (centres undefined) the Potency was 17.7 µM (active). With `CCN(CC)c1ccc(/C=C2\C(=N)N3N=C(CC(=O)N4CCOCC4)SC3=NC2=O)cc1` the Potency was 0.177 µM (active). For `CN(C)c1ccc(/C=N/NC(=O)c2ccccc2Cl)cc1`, the “activity, negative = fluorescence increase” value was 3.19%. With `N#CC1=C2SCC(O)(c3ccccc3)N2C(=O)CC1c1ccccc1` (centres undefined) the “activity, negative = fluorescence increase” value was -17.3%. In the case of `C/C(=N/NC(N)=S)c1ccc(Br)s1`, the “activity, negative = fluorescence increase” value was 4.29% [at 46.1 µM]. With `Cc1cc(NC(=O)CSc2nc3c(C)cccc3cc2C#N)no1` the Potency was 20.6 µM (active). For `COc1ccc(-c2n[nH]c(C)c2-c2ccc(OC)c(OC)c2)c(O)c1`, the “activity, negative = fluorescence increase” value was -8.88%. For `O=c1[nH]ncc2c3ccccc3n(Cc3cccc(Cl)c3)c12`, the Potency was 23.1 µM (active). With `CC(C)NC(=S)N/N=C/c1sc(N2CCCCC2)nc1-c1cccs1` the Potency was 23.1 µM (active). For `CCS(=O)(=O)Nc1cccc(C2=NN(C(=O)c3ccco3)C(c3ccco3)C2)c1` (centres undefined), the “activity, negative = fluorescence increase” value was -1.87%. For `O=C(CN1C(=O)S/C(=C\c2cc(Cl)c(O)c(Cl)c2)C1=O)Nc1ccccc1`, the Potency was 20.6 µM (active). In the case of `Cc1ccc2nc(-c3ccccn3)c(NC3CCCC3)n2c1`, the “activity, negative = fluorescence increase” value was 9.97% [at 46.1 µM]. With `CCN(Cc1ccccc1)c1ccc(/C=C(\C#N)c2ccccn2)cc1` the “activity, negative = fluorescence increase” value was -5.57% [at 46.1 µM]. In the case of `CCS(=O)(=O)c1nn2c(N)c(/C=C3/C=CC(=O)C(OC)=C3)c(=O)nc2s1`, the “activity, negative = fluorescence increase” value was 13.5% [at 46.1 µM]. In the case of `C=CCOc1ccc2nc(NC(=O)OC)[nH]c2c1`, the “activity, negative = fluorescence increase” value was -9.73%. For `CCCc1nc2c(C)cc(Br)cn2c1Cc1ccccc1`, the “activity, negative = fluorescence increase” value was 1.71%. For `O=C(NCc1ccccc1)C1Cc2c(-c3ccc(Cl)cc3)ccnc2O1` (centres undefined), the “activity, negative = fluorescence increase” value was -5.56%. In the case of `Cc1ccc2nc3c(cc(S(=O)(=O)c4ccccc4)c(=N)n3Cc3ccco3)c(=O)n2c1`, the Potency was 29.1 µM (active). In the case of `O=C(N/N=C/c1ccc2c(c1)OCO2)c1cccc2ccccc12`, the “activity, negative = fluorescence increase” value was -1.42%. In the case of `OCCCn1c(C2CCCN2c2nc(-c3ccc(Cl)cc3)cs2)nc2cc(Cl)c(Cl)cc21` (centres undefined), the “activity, negative = fluorescence increase” value was -8.45% [at 46.1 µM]. For `COc1cccc2sc(Nc3nc(-c4cc5ccccc5oc4=O)cs3)nc12`, the “activity, negative = fluorescence increase” value was -3.79%. For `CCCCOc1ccc(-c2cc(C(F)(F)F)c(C#N)c(SCC(=O)O)n2)cc1`, the Potency was 18.4 µM (active). With `COc1ccc(OC)c(S(=O)(=O)N/N=C\c2cn(CC(N)=O)c3ccccc23)c1` the “activity, negative = fluorescence increase” value was -0.126%. With `O=C1c2ccccc2C(=O)c2c(/C=C/N3CCCCC3)ccnc21` the Potency was 18.4 µM (active). In the case of `COc1ccc2nccc(/C=C/c3ccc(N(C)C)cc3)c2c1`, the Potency was 18.4 µM (active). In the case of `COc1ccc(-c2cnc3c(c2)CCC3(C#N)C#N)cc1`, the “activity, negative = fluorescence increase” value was -12.3%. With `O=c1[nH]c2ccccc2n2c(C(F)(F)F)nnc12` the Potency was 16.4 µM (active). With `C(=Cc1c[nH]c2ccccc12)c1nccc2ccccc12` the Potency was 18.4 µM (active). In the case of `O=Nc1ccc(O)c2ncccc12`, the “activity, negative = fluorescence increase” value was -6.47%. In the case of `CC(/C=N/NC(=O)c1cc(-c2ccccc2)nc2ccccc12)=C\c1ccco1`, the “activity, negative = fluorescence increase” value was -8.64%. In the case of `CCOc1cc(-c2nnc(SCC(=O)NCc3ccccc3)nc2-c2ccc(OC)c(OCC)c2)ccc1OC`, the “activity, negative = fluorescence increase” value was -8.95% [at 46.1 µM]. With `CN(C)c1ccc(C=Cc2nccc3ccccc23)cc1` the Potency was 17.7 µM (active). For `CCCOc1ccccc1C1CC(=O)NC2=C1C(=O)CCC2` (centres undefined), the “activity, negative = fluorescence increase” value was -1.81%. In the case of `C=C(C(=O)c1ccccc1)C(NC(C)(C)C)c1ccccc1` (centres undefined), the “activity, negative = fluorescence increase” value was 4.2%. For `Cc1[nH]c2ccccc2c1/C=N/Nc1ccc([N+](=O)[O-])cc1`, the Potency was 13 µM (active). With `COc1ccc(/C=N/NC(=O)c2ccccc2Cl)cc1CSc1nc2ccccc2s1` the “activity, negative = fluorescence increase” value was -9.1%. In the case of `C=C1C(=O)O[C@H]2C1CC[C@@](C)(O)C13C=CC(C)(C21)C1(C3)C(=O)O[C@@H]2C3C(C)=CCC3[C@](C)(O)C[C@H](OC(C)=O)C21` (some centres undefined), the “activity, negative = fluorescence increase” value was -9.27%. With `CCOc1ccc(C2CC(c3c(O)c4ccccc4oc3=O)=NN2c2ccccc2)cc1OC` (centres undefined) the Potency was 14.6 µM (active). For `CCn1nc(-c2ccccc2)c2nc3ccccc3nc21`, the Potency was 16.4 µM (active). For `CCOc1ncccc1C(=O)NCc1ccc(OC)cc1`, the “activity, negative = fluorescence increase” value was -0.568%. For `Cc1ccccc1NCC(=O)N=Nc1c(O)[nH]c2ccc([N+](=O)[O-])cc12`, the “activity, negative = fluorescence increase” value was -23.3%. For `Cc1c(CCCl)c(Cl)n2c(nc3ccccc32)c1C#N`, the “activity, negative = fluorescence increase” value was -5.86%. In the case of `N#C/C(N=Nc1ccccc1O)=N\Nc1ccccc1O`, the Potency was 14.6 µM (active). In the case of `CCOc1ccccc1Nc1nnc(-c2cc3cc(Cl)ccc3oc2=O)s1`, the “activity, negative = fluorescence increase” value was -23.4% [at 46.1 µM]. For `CCOc1cc(/C=C/C(=O)c2ccc(OC)c(CN3CCOCC3)c2)cc(Br)c1O`, the Potency was 18.4 µM (active). For `Cc1cc2nc(-c3ccc(SCC(=O)Nc4ccc(S(=O)(=O)N5CCCC5)cc4)nc3)[nH]c2cc1C`, the “activity, negative = fluorescence increase” value was -11% [at 46.1 µM]. In the case of `COc1ccc2nc(Nc3nc(CSc4ccc(C)cc4)cc(=O)[nH]3)nc(C)c2c1`, the “activity, negative = fluorescence increase” value was -14.5% [at 46.1 µM]. With `O=c1[nH]c2ccccc2n2c(=S)[nH]nc12` the “activity, negative = fluorescence increase” value was -16.4% [at 46.1 µM]. For `CCOC(=O)c1sc2cc([N+](=O)[O-])cc(SCC(C)C)c2c1N`, the Potency was 2.91 µM (active).
